Source: PubChem BioAssay AID2284388 (EPA ToxCast)
Records with an inconclusive call do not appear. Active and inactive are the calls of the source. Rule for the calls: active = hit-call score of the fitted dose curve at least 0.9, where 1 is the maximum; inconclusive = response in the unintended direction; inactive = score below 0.9.

What follows are compounds tested against human Retinoid X Receptor beta (RXRb) Agonism, RXRB (gene 6257) (UniProt P28702) (assay: ERF_TW_NR_COA_hRXRB: Eurofins (ERF) Nuclear Receptor (NR) Functional Coactivator Assay for human Retinoid X Receptor beta (RXRb) Agonism).
Experimental: ERF_TW_NR_COA_hRXRB is a biochemical, single-readout assay that uses extracted gene-proteins in a cell-free assay. Measurements were taken 0.5 hours after chemical dosing in a 96-well plate. See RXRbeta Human Retinoid X NHR Functional Agonist Coactivator Assay, Panlabs.ERF_TW_NR_COA_hRXRB is an assay component calculated from the ERF_TW_NR_COA_hRXRB assay. It is designed to measure FRET using a type of binding reporter as detected by fluorescence intensity of fluorobexarotene with fluorimetry technology.Data from the assay component ERF_TW_NR_COA_hRXRB was analyzed at the assay endpoint, ERF_TW_NR_COA_hRXRB, in the positive analysis fitting direction relative to DMSO as the negative control and baseline of activity. Using a type of binding reporter, gain-of-signal activity can be used to understand changes in binding as they relate to gene RXRB. To generalize the intended target to other relatable targets, this assay endpoint is annotated to the nuclear receptor intended target family, where the subfamily is non-steroidal.
Test compound and/or vehicle is incubated with the 2 nM retinoid X receptor beta (RXRbeta)-LBD and coactivator peptide for 30 minutes at RT. Determination of the amount of complex formed is read spectrofluorimetrically (excitation: 337 nm, emission: 520/490 nm). Test compound-induced increase fluorescence by 50 percent or more (>/=50%) relative to the 10 uM fluorobexarotene response indicates possible RXRbeta receptor agonist activity.

Chain of human Retinoid X Receptor beta (RXRb) Agonism, RXRB (gene 6257) (P28702 whole entry, looked up): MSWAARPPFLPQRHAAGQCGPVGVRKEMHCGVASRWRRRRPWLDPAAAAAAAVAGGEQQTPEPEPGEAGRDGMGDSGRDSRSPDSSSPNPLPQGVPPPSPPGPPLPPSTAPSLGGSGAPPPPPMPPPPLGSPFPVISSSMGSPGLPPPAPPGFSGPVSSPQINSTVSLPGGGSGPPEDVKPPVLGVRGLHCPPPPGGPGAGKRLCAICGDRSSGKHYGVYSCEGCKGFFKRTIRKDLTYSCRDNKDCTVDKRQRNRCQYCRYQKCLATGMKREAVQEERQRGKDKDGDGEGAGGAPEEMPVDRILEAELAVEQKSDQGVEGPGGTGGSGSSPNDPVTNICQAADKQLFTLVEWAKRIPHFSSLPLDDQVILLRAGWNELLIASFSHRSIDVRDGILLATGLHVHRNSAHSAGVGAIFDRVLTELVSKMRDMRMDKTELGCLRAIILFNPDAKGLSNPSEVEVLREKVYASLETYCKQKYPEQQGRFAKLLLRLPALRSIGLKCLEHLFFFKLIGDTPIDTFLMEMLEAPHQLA

**Q.** How did the outcome turn out when `ClC1=C(Cl)[C@]2(Cl)[C@@H]3[C@@H]4C[C@@H]([C@H]5O[C@@H]45)[C@@H]3[C@@]1(Cl)C2(Cl)Cl` was run?
**A.** The outcome was “inactive”.

**Q.** How did the outcome turn out when `O=C(O)C(F)(F)C(F)(F)C(F)(F)C(F)(F)C(F)(F)C(F)(F)C(F)(F)C(F)(F)Cl` was run?
**A.** The outcome was “inactive”.

**Q.** For `CCCc1c(OCCCOc2ccc(OCC(=O)O)cc2)ccc(C(C)=O)c1O`, which outcome is on record?
**A.** The outcome was “inactive”.

**Q.** Which outcome does the source give for `OCCCC(F)(F)C(F)(F)C(F)(F)C(F)(F)C(F)(F)C(F)(F)C(F)(F)F` here?
**A.** Its outcome is “inactive”.

**Q.** For `O=C(O)C(F)(F)C(F)(F)C(F)(F)OC(F)(C(F)(F)F)C(F)(F)F`, which outcome is on record?
**A.** Its outcome is “inactive”.

**Q.** With `CC1(C)CCC(C)(C)c2cc(C(=O)Nc3ccc(C(=O)O)cc3)ccc21` as the compound, how does the outcome read?
**A.** Its outcome is “inactive”.

**Q.** How did the outcome turn out when `ClC1=C(Cl)[C@]2(Cl)[C@@H]3[C@H]4C[C@H]([C@@H]5O[C@H]45)[C@@H]3[C@@]1(Cl)C2(Cl)Cl` was run?
**A.** The outcome was “inactive”.

**Q.** How did the outcome turn out when `CN(c1nccc(=O)[nH]1)C1CCN(c2nc3ccccc3n2Cc2ccc(F)cc2)CC1` was run?
**A.** Its outcome is “inactive”.

**Q.** How did the outcome turn out when `C/C(=C\c1ccc(C(=O)O)cc1)c1ccc2c(c1)C(C)(C)CCC2(C)C` was run?
**A.** The outcome was “inactive”.

**Q.** Which AC50 does the source give for `CC(=O)c1cc(C(C)(C)C)cc2c1CCC2(C)C` here?
**A.** The AC50 was 14.5 µM (active).

**Q.** Which outcome does the source give for `O=S(=O)(O)C(F)(F)C(F)(F)C(F)(F)C(F)(F)C(F)(F)C(F)(F)C(F)(F)C(F)(F)F` here?
**A.** The outcome was “inactive”.

**Q.** With `O=C(O)C(F)(F)OC(F)(F)C(F)(F)OC(F)(F)C(F)(F)OC(F)(F)C(F)(F)C(F)(F)C(F)(F)F` as the compound, how does the outcome read?
**A.** Its outcome is “inactive”.

**Q.** Which outcome does the source give for `Cc1ccc2cc3c(ccc4ccccc43)c3c2c1CC3` here?
**A.** Its outcome is “inactive”.
